This note sets out measurements from PubChem BioAssay AID485350 (ICCB-Longwood Screening Facility, Harvard Medical School, 2010).

Molecules are shown by their SMILES. Out of some 84,000 compounds screened, about 95 (0.1%) were called active. This excerpt belongs to a sample that is enriched for actives. Unmarked numbers belong to inactive results. Cut-off read from the data, not from the text of the source: active = inhibition above about 25% (passing the limit was not always enough); inactive = the rest.

In the assay the test system is BasE (2,3-dihydroxybenzoate-AMP ligase), Acinetobacter baumannii ATCC 17978. Nature of the assay: BasE siderophore enzyme inhibitors, primary screen, biochemical, Acinetobacter baumannii ATCC 17978, fluorescence polarization (AID 485350).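 Note: 0% = negative plate control signal and 100% = positive plate control signal.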 The conditions noted are these: purified BasE, fluorescence polarization binding displacement; hits give high values; concentration not given here. On the technique in general: Fluorescence polarisation rises when a labelled molecule tumbles more slowly, as on binding a larger partner.
Usually inhibition stands for the drop in the measured response relative to a control, in per cent. As to `CCOCCCNc1nc2ccccc2nc1NS(=O)(=O)c1cccc2nsnc12`, the inhibition was 0.69%.
Next, `Cc1cc2nc(N(C)C)c3ccccc3n2n1`: 2.28%.
Take `CCSc1nnc(CNc2ccc(F)cc2)n1-c1ccc(C)cc1`: the inhibition is 1.16%.
In the case of `Cc1cc(-c2nn(C)c(=O)c3ccccc23)cc(C)c1OC(=O)Nc1ccc(Cl)cc1`, the inhibition is 1.43%.
For the compound `FC(F)Oc1ccc(-c2csc(=Nc3cccnc3)n2C2CC2)cc1`, the inhibition was 3.62%.
Regarding `Nc1ccccc1C(=O)NCC1CCCO1` (configuration not stated), the inhibition is -4.47%.
In the case of `O=c1c(OCCc2ccccc2)c(-c2ccco2)oc2ccccc12`, the inhibition is 5.62%.
For the compound `Cc1ccccc1Nc1nc(N)nc(CNCc2ccccc2)n1`, the inhibition is 5.66%.
Next, `Cc1oc(-c2cccc(Cl)c2)nc1CN1CCCC(C(=O)N2CCN(c3cccc(Cl)c3)CC2)C1` (configuration not stated): -0.15%; `C/C(=N\NC(=O)NC1CCCCC1)c1ccc(OC(F)F)cc1OC(F)F`: 1.32%; `CC1CN(C(=O)CSc2nc3scc(-c4ccccc4)c3c(=O)n2N)CC(C)O1` (configuration not stated): 1.03%.
With `O=C(O)c1cccnc1SCc1cc(=O)n2cc(Br)ccc2n1`, the inhibition is 1.25%.
As to `CCN(Cc1ccccc1)C(=O)c1cccc(N2C(=O)CCC2=O)c1`, the inhibition was 1.51%.
Regarding `COC(=O)c1ccc(/C=N/O)cc1`, the inhibition is 1.3%.
Next, `O=C(Nc1ccncc1)OCCc1ccccn1`: 4.83%.
For the compound `COc1ccc(S(=O)(=O)N(C)CC(=O)N2CCCC2)cc1`, the inhibition is -1.85%.
Take `COC(=O)Cc1c(C)n[nH]c1C`: the inhibition was 1.01%.
Take `O=C(O)CN1CCN(C(c2ccccc2)c2ccccc2)CC1`: the inhibition is 1.06%.
Next, `Cc1ccc(S(=O)(=O)N(C)CC(=O)O)cc1`: 0.19%.
Consider `Cc1ccc(S(=O)(=O)NC(c2ccccc2)c2nnc(-c3ccccc3)o2)cc1` (configuration not stated), for which the inhibition is -0.19%.
`C=CCN1C(=O)S/C(=C\c2ccc(OCC(=O)OC)cc2)C1=O`: the inhibition is 0.73%.
`Cc1cc(/C=N/N2C(=O)c3ccccc3C2=O)cc(C)c1O`: the inhibition is 0.22%.
Consider `CCN=c1sc(C(=O)Nc2ccccc2)c(C)n1CC`, for which the inhibition was -0.02%.
For the compound `CCOC(=O)C1=C(CN2CCn3cccc3C2C)NC(=O)NC1c1ccc(Cl)cc1` (configuration not stated), the inhibition was -0.37%.
Next, `O=C1Cc2ccccc2C(=O)N1Cc1ccccn1`: 4.89%; `CC1CN(C(=O)COC(=O)c2cccc3ccccc23)CC(C)O1` (configuration not stated): 1.48%; `CCc1c(C)c(C#N)c2nc3ccccc3n2c1N1CCN(Cc2cc(Cl)ccc2OC)CC1`: 0.68%.
